# Among all 5,500 compounds or so, about 2,000 (36%) were called active. About 18% were inconclusive and are not listed. The list shows a part of the results. A number with no mark means an inactive call. Rule as the data show it: active = normalized growth mostly below about 0.91 (no sharp cut-off); inconclusive = no clear call, values can overlap the other calls; inactive = mostly above about 0.92.
# Test: chemical genetic growth profiling, strain panel (AID 1159580);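 also: tested at 20 µM; growth read once vehicle control cultures reached saturation at 30 °C; 1 = growth at the plate median or of vehicle wells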
# Conditions: S. cerevisiae deletion strains, growth OD
smiles,measurement,setting,value
CN(C)c1ccc(-c2n[nH]c(=O)c3ccccc23)cc1[N+](=O)[O-],normalized growth,"locus YAL013W, strain DEP1, stronger effect = lower value",0.966
same,normalized growth,"locus YBR229C, strain ROT2, stronger effect = lower value",0.986
same,normalized growth,"locus YCL061C, strain MRC1, stronger effect = lower value",0.98
same,normalized growth,"locus YDL101C, strain DUN1, stronger effect = lower value",1
same,normalized growth,"locus YDR150W, strain NUM1, stronger effect = lower value",0.981
same,normalized growth,"locus YEL061C, strain CIN8, stronger effect = lower value",0.907 (active)
same,normalized growth,"locus YGR078C, strain PAC10, stronger effect = lower value",1
same,normalized growth,"locus YHR030C, strain SLT2, stronger effect = lower value",0.875
same,normalized growth,"locus YHR087W, strain rtc3, stronger effect = lower value",0.982
same,normalized growth,"locus YJL187C, strain SWE1, stronger effect = lower value",0.978
same,normalized growth,"locus YJR043C, strain POL32, stronger effect = lower value",0.963
same,normalized growth,"locus YJR075W, strain HOC1, stronger effect = lower value",0.99
same,normalized growth,"locus YKL190W, strain CNB1, stronger effect = lower value",1.01
same,normalized growth,"locus YLR039C, strain RIC1, stronger effect = lower value",1.09
same,normalized growth,"locus YLR058C, strain SHM2 (second series), stronger effect = lower value",0.994
same,normalized growth,"locus YLR085C, strain ARP6, stronger effect = lower value",0.882
same,normalized growth,"locus YLR262C, strain YPT6, stronger effect = lower value",1.08
same,normalized growth,"locus YML094W, strain GIM5, stronger effect = lower value",0.891
same,normalized growth,"locus YMR219W, strain ESC1, stronger effect = lower value",0.999
same,normalized growth,"locus YMR263W, strain SAP30, stronger effect = lower value",0.961
same,normalized growth,"locus YNL153C, strain GIM3, stronger effect = lower value",0.979
same,normalized growth,"locus YNL298W, strain CLA4 (second series), stronger effect = lower value",0.891
same,normalized growth,"locus YNL322C, strain KRE1, stronger effect = lower value",1.03
same,normalized growth,"locus YNR030W, strain Alg12, stronger effect = lower value",0.955
same,normalized growth,"locus YPL055C, strain LGE1, stronger effect = lower value",0.886
same,normalized growth,"locus YPL241C, strain CIN2, stronger effect = lower value",0.96
same,normalized growth,"locus YPR135W, strain CTF4, stronger effect = lower value",0.97

# — PubChem BioAssay AID1159580 (chemical genetic matrix, 2015)
